These results are taken from PubChem BioAssay (Tox21).

Records with an inconclusive call do not appear. Where a call stands in place of a potency, no number is given. Calls of active or inactive are those of the source. The call rests on the fitted dose curve; in most records, active means well fitted cell-killing curve with a large enough effect in the repeat runs; inconclusive means weak or mixed curves, or effect the other way; inactive means flat fitted curve, though single readings scatter.

The nature of experiment [1]: cAMP Responsive Elements (CRE) small molecule antagonists, cell-based qHTS assay: qHTS cell viability counter screen (AID 2060913). Further: nearly all actives have a fitted effect of over 40% in size. In short, it runs like this:
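Steps: cells plated and held 18 hrs at 37 C/5% CO2; compounds and NKH477 (0.25 uM final) added; 3 hrs incubation; reporter substrate read; CellTiter-Glo added to measure cytotoxicity by luminescence.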

The nature of experiment [2]: cAMP Responsive Elements (CRE) small molecule agonists, cell-based qHTS assay: qHTS cell viability counter screen (AID 2060914). Further: nearly all actives have a fitted effect of over 50% in size. In short, it runs like this: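 HEK 293T CRE-bla; DMEM + 10% dialyzed FBS, 25 mM HEPES; 18 h pre-incubation; compound 3 h, 37 °C/5% CO2; CellTiter-Glo added after reporter read; luminescence after 30 min RT.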

Take `c1cc[c]([Sb]([c]2ccccc2)[c]2ccccc2)cc1`: the Potency result in experiment [1] and in experiment [2] was “inactive” in each case.
For `O.O.O.O=C([O-])[C@H]([O-])[C@@H]([O-])C(=O)[O-].O=C([O-])[C@H]([O-])[C@@H]([O-])C(=O)[O-].[K+].[K+].[Sb+3].[Sb+3]`, the Potency result in experiment [1] and in experiment [2] was “inactive” in each case.
In the case of `CC(Cc1ccc2c(c1)OCO2)NO` (centres undefined), the Potency result in experiment [1] and in experiment [2] was “inactive” throughout.
In the case of `CCn1cc[n+](C)c1` (tested in a mixture with another compound), the Potency entry in experiment [1] and in experiment [2] was “inactive” each time.
Regarding `CCc1ccccc1N`, the Potency result in experiment [1] and in experiment [2] was “inactive” throughout.
Take `Brc1ccc(Br)cc1`: the Potency result in experiment [1] and in experiment [2] was “inactive” each time.
`CC(C=O)Cc1ccc2c(c1)OCO2` (centres undefined): the Potency result in experiment [1] and in experiment [2] was “inactive” throughout.
As for `CNC(=O)/C=C(\C)OP(=O)(OC)OC`, the Potency result in experiment [1] and in experiment [2] was “inactive” each time.
As to `COP(=S)(OC)Oc1ccc([N+](=O)[O-])cc1`, the Potency result in experiment [1] and in experiment [2] was “inactive” each time.
With `O=P(Oc1ccccc1)(Oc1ccccc1)Oc1ccccc1`, the Potency result in experiment [1] and in experiment [2] was “inactive” each time.
As for `CC(C)=CC1C(C(=O)OCc2coc(Cc3ccccc3)c2)C1(C)C` (centres undefined), the Potency result in experiment [1] and in experiment [2] was “inactive” each time.
Turning to `N#CCBr`, the Potency result in experiment [1] and in experiment [2] was “inactive” each time.
Regarding `O=[N+]([O-])c1ccc2c3c(cccc13)CC2`, the Potency entry in experiment [1] and in experiment [2] was “inactive” each time.
Take `CN(C)c1ccccc1`: the Potency entry in experiment [1] and in experiment [2] was “inactive” in each case.
For the compound `Oc1ccc(C(=C(Cl)Cl)c2ccc(O)cc2)cc1`, the Potency result in experiment [1] and in experiment [2] was “inactive” in each case.
As to `CCCSP(=O)(OCC)Oc1ccc(Br)cc1Cl` (centres undefined), the Potency result in experiment [1] and in experiment [2] was “inactive” each time.
Take `CCN(CCO)CCO`: the Potency result in experiment [1] and in experiment [2] was “inactive” each time.
